Compounds with a hit are over-represented: about 11% of the library has one in this group of screens.
G9a inh – blocks human histone lysine methyltransferase G9a. G9a H3K9 monomethylation, AlphaScreen, 2 h. Potency, µM (series often up to 102 µM), for the others: at the highest dose activity, negative = inhibition, actives largely listed as inhibitors. actives 8.8% (n = 350,000); note: % is set by controls: 0 for no effect and ±100 for the full control effect; nearly all actives have a fitted effect of over 75% in size
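Readings reflect AlphaScreen signal from monomethyl-H3K9 antibody detection. HMT at 20 nM; substrate b-H3K9 500 nM; cofactor SAM 20 uM; 2 h RT reaction; compounds tested as titrations in qHTS with 15 min preincubation.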
BAZ2B block – inhibitors of human BAZ2B bromodomain; Q9UIF8; AlphaScreen BAZ2B-H3K14Ac peptide displacement; Potency, µM (titrated, usually from 114 µM), for inactives: at the highest dose activity change, negative = inhibition, most hits filed as inhibitors; actives 4.4% (n = 360,000); note: % is set by controls: 0 for no effect and ±100 for the full control effect; nearly all actives have a fitted effect of over 60% in size
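BAZ2B 50 nM plus b-H3(5-23)K14Ac 50 nM, PBS pH 7.4/0.01% Tween-20, 30 min RT; compound added (max 110 uM), 30 min RT; streptavidin donor/Ni-chelate acceptor beads 10 ug/mL final, 20 min dark; AlphaScreen read.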
JMJD2A Tudor – blocks the human JMJD2A Tudor domain | O75164 | AlphaScreen JMJD2A-Tudor / H3K4me3 peptide binding | Potency, µM (doses to about 114 µM), for the others: top-dose activity change, negative = inhibition, most hits filed as inhibitors | actives 4.4% (n = 390,000) | AID 504339; note: % is set by controls: 0 for no effect and ±100 for the full control effect; nearly all actives have a fitted effect of over 50% in size
HP1b chromo inh – blocks HP1-beta chromodomain binding to methylated histone tails. P83916. AlphaScreen HP1-beta / biotin-H3K9me3 peptide binding. Potency, µM (series often up to 114 µM), inactives show at the top dose activity change, negative = inhibition, hits mostly inhibitors. actives 0.56% (n = 390,000). AID 540317; note: nearly all actives have a fitted effect of over 70% in size
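AlphaScreen: HP1-beta (50 nM) preformed 30 min with biotin-H3(1-18)K9me3 peptide (50 nM) in PBS pH 7.4, 0.01% Tween-20. Compound added for 30 min at RT, then streptavidin donor/nickel chelate acceptor beads (10 ug/mL) for 30 min.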
VDR inhibitor – blocks the human vitamin D receptor. Potency, µM, inactives show max response, negative = inhibition, usual class: inhibitors. actives 0.93% (n = 400,000). P11473. VDR-SRC2-3 peptide fluorescence polarization, 2 h. AID 504847; note: % is set by controls: 0 for no effect and ±100 for the full control effect
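Fluorescence polarization assay measuring small-molecule disruption of VDR binding to the coregulator peptide SRC2-3. Compounds were pin-transferred (23 nl) into the reagent mix and incubated 2 h at room temperature before reading.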
PLK1 PBD inh – inhibitors of human PLK1 polo-box domain binding; AID 720504; Plk1 PBD binding of FITC phosphopeptide, fluorescence polarization; Potency, µM, without a hit: max response, negative = inhibition, actives largely listed as inhibitors; actives 2.8% (n = 360,000); P53350; note: series mostly up to about 57 µM; % is set by controls: 0 for no effect and ±100 for the full control effect; nearly all actives have a fitted effect of over 65% in size
Target sequence (P53350 whole entry, looked up, the tested form may be a part): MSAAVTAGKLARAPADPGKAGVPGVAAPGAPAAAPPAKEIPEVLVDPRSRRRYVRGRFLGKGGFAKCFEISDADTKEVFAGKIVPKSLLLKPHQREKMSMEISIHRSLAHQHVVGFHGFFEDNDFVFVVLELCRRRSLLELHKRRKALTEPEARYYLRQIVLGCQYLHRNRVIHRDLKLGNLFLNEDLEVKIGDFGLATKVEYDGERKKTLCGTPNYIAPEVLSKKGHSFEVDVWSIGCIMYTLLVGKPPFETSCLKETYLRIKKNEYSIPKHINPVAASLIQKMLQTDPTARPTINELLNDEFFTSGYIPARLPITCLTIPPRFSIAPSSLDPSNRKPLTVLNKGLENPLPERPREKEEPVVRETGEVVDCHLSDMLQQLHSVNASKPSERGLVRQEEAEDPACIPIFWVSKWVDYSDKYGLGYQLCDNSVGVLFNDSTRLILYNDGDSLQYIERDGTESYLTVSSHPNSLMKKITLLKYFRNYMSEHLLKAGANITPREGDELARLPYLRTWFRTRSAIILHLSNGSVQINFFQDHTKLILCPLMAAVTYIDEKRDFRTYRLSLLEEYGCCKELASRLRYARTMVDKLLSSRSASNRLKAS
* hit, by the source's call; ? = inconclusive; . = no result given; [ ] = remark or other dose. Calls come from the whole dose curve; as a rule, active = well fitted curve in the direction sought with a large enough effect; inconclusive = small, poorly fitted or top-dose-only effect, or another doubt; inactive = no such curve, though single readings can be large; an effect the other way counts as inactive or inconclusive. Potency is the fitted concentration of half-maximal effect.

SMILES	G9a inh	BAZ2B block	JMJD2A Tudor	HP1b chromo inh	VDR inhibitor	PLK1 PBD inh
CC(=O)Oc1ccc(C(=O)[C@H]2[C@H]3C(=O)N(c4ccc5ccccc5c4)C(=O)[C@H]3[C@@H]3C=CC=NN32)cc1	?	-8.9%	-25.8%	14.1%	11.7%	14.4%
[O-][n+]1c2ccccc2cc2ccccc21	24.7%[2.33 µM]	9.1%	?	21.4%	-14.1%	23.8µM*
Cc1ccc2c(=O)n3c(nc2c1)C(Cc1ccc(O)cc1)NC(=O)c1cc2ccccc2cc1-3 (stereo not given)	.	.	.	.	.	-5.2%
CCCc1[nH]nc2c1C(c1ccccc1OC)C(C#N)=C(N)O2 (stereo not given)	?	-32.6%	6.3%[57.1 µM]	28.8%	-13.7%	?
CC(Nc1ccc2c(c1)OCCO2)C(=O)N1CCc2ccccc21 (stereo not given)	?	44.7µM*	?	4.1%	-1.1%	-1.9%
COc1cc2c(cc1OC)CN(c1nc(CN3CCCC3)nc3sc(C)c(C)c13)CC2	35.5µM*	79.4µM*	?	0.5%	7.0%	-8.6%
COc1ccc(CCNC(=O)CSc2nnnn2-c2ccc(OC)c(OC)c2)cc1OC	1.9%[59 µM]	-21.6%	?	-10.7%	11.4%	13.4µM*
NNc1ccc(Cl)c(C(=O)O)c1	1.26µM*	-36.8%	-0.7%[11.4 µM]	38.9%	-28.3%	29.9µM*
COc1ccc(N2CCCC2)c(NC(=O)c2ccc(Br)o2)c1	8.91µM*	?	50.1µM*	?	5.4%	-3.3%
COc1ccc(NC(=O)CNC(=O)C2CCCCC2)cc1	.	-1.9%	-14.1%	42.7%	2.2%	-4.5%
COc1cccc(-n2nnnc2SCC(=O)NCc2ccco2)c1	?	-12.0%	-13.0%	10.8%	-0.7%	-7.3%
COc1ccc(S(=O)(=O)NCC(c2ccco2)N2CCOCC2)cc1OC (stereo not given)	12.6µM*	-3.6%	1.6%	9.6%	3.9%	.
CCCCN(CC)CCCNC(=O)CS(=O)(=O)Cc1nc(-c2ccc(C)cc2)oc1C	-0.2%[59 µM]	-15.8%	-12.5%	23.8%	?	.
Cc1ccc(NC(=S)N2CCN(C(=O)c3ccccc3)CC2)c(C)c1	16.6%	.	-33.1%	13.8%	-3.8%	26.7µM*
CC(C)(C)c1nc(SCC(=O)N2CCCC2)c2ccccc2n1	50.1µM*	-7.7%	12.5%	35.9%	10.8%	-8.2%
CCC1(C)Cc2[nH]c(=O)c(C#N)cc2CO1 (stereo not given)	-31.8%	11.4%	0.0%	-5.7%	-5.5%	-11.6%
CC(=O)NC(c1ccccc1)c1nc(-c2cccnc2)cs1 (stereo not given)	.	.	.	.	.	-0.6%
COc1ccc(CCN2C(=O)CC(Nc3ccc(N4CCOCC4)cc3)C2=O)cc1OC (stereo not given)	14.1µM*	44.7µM*	?	-9.6%	9.5%	-8.5%
Cc1nn(-c2nnc(C)c(=O)[nH]2)c(C)c1SCC(=O)Nc1ccc(F)cc1	?	50.1µM*	31.6µM*	17.2%	0.2%	?
COc1ccc(NCCNc2ccc(OC)cc2)cc1	8.6%[0.0925 µM]	50.1µM*	?	-18.2%	27.8%	-2.6%
O=C(CN1CCOCC1)Nc1cccc(C(=O)Nc2cccc(C(F)(F)F)c2)c1	-24.2%	12.9%	-4.3%	43.7%	14.8%	-5.3%
CCOC(=O)c1nc(NCCc2ccccc2)sc1C	2.6%	.	-25.5%	25.0%	0.8%	-5.1%
COc1ccccc1N1CCN(C(=O)CSc2ncccc2-c2nc3ccccc3[nH]2)CC1	44.7µM*	-36.4%	-31.4%	38.6%	7.0%	-10.8%
N/C(Cn1cncn1)=N\NC(=O)c1ccc(Cl)cc1Cl	8.91µM*	-21.1%	12.6µM*	?	-5.5%	-26.7%
O=c1c2cc3ccccc3nc2ncn1CCc1ccc(Cl)cc1	.	.	.	.	.	4.0%
SMILES	G9a inh	BAZ2B block	JMJD2A Tudor	HP1b chromo inh	VDR inhibitor	PLK1 PBD inh
COc1ccc(C(=O)NCC(=O)N/N=C/c2cccnc2)cc1OC	7.2%	-9.1%	-10.5%	46.7%	22.0%	-13.5%
CCCC1C2CN(C(C)=O)CC=C2C(C#N)=C(N)C1(C#N)C#N (stereo not given)	14.1µM*	-6.0%	-8.6%	56.5%	-16.4%	-9.4%
Nc1nc(C(=O)N2CCOCC2)nn1C(=O)c1ccc(Cl)cc1	35.5µM*	-18.1%	2.8%	70.3%	-16.3%	?
COc1cccc(N2C(=O)c3ccccc3C2=O)n1	.	.	6.1%	.	.	.
CN(C(=O)COC(=O)/C=C/c1ccccc1[N+](=O)[O-])c1ccccc1	3.4%	-29.2%	-11.7%	21.4%	-14.1%	1.3%
O=C(O)CSc1nnc(CNc2ccc(Cl)cc2)n1Cc1ccccc1	-32.6%[2.33 µM]	?	79.4µM*	-2.4%	?	26.7µM*
Cc1nn(C)cc1C(=O)Nc1cc(Oc2ccc(Cl)cc2)cc([N+](=O)[O-])c1	-7.4%[59 µM]	2.3%	?	?	-15.5%	26.7µM*
O=C(O)c1ccccc1Cc1ccccc1	.	.	.	.	3.7%	.
COc1ccc(NC(C)=O)cc1NS(=O)(=O)c1cn(C)c(=O)n(C)c1=O	-9.4%	79.4µM*	-9.9%	44.5%	-16.2%	-7.9%
COc1ccc(C(=O)Nc2ccc(S(=O)(=O)NCc3ccco3)cc2)cc1OC	39.8µM*	-1.0%	?	-0.4%	5.9%	-7.1%
Cc1nc2ccc(S(=O)(=O)CCC(=O)Nc3ccc(C(C)C)cc3)cc2s1	-4.2%[59 µM]	-12.7%	-17.6%	5.4%	9.1%	.
COc1ccc(C(=O)NC(C)CCCC(C)(C)O)cc1OC1CCN(C(C)=O)CC1 (stereo not given)	.	-2.1%	2.7%	54.4%	0.6%	-0.3%
Cc1cc(C)n2nc(SCC(=O)c3ccccc3)nc2n1	-0.4%[2.33 µM]	-6.5%	-6.1%	14.8%	-10.6%	-5.7%
CC(C)CN(C[C@@H](OP(=O)(O)O)[C@H](Cc1ccccc1)NC(=O)O[C@@H]1CCOC1)S(=O)(=O)c1ccc(N)cc1	14.6%[12.7 µM]	.	.	.	-10.6%	.
CN1CCN(c2ncc3nc(-c4ccccc4)c(=O)n(CCC#N)c3n2)CC1	-1.3%[12.7 µM]	.	.	.	7.9%	.
C#CCOCCOCCOCCNc1nc(N2CCN(C(=O)[C@H](CCCCN)n3cc([C@@H](N)C(C)CC)nn3)CC2)nc(N2CCN(C(=O)[C@H](Cc3cc4ccccc4[nH]3)n3cc([C@@H](N)CC(C)C)nn3)CC2)n1 (stereo not given in full)	?	31.6µM*	35.5µM*	-11.0%	11.6%	-19.4%
Cc1ccccc1-n1c(SCc2csc(Nc3ccccc3)n2)nnc1-c1cccnc1	25.1µM*	?	?	-14.7%	-11.0%	-2.5%
C/C(CC(=O)Nc1ccc2c(c1)OCCO2)=N\NC(=O)COc1ccc(C)cc1Br	6.7%	-23.1%	-21.4%	2.5%	22.7%	-3.5%

Compound activity from PubChem BioAssay.
